Experimental data reported in PubChem BioAssay AID588391 (Broad Institute, 2011).
Hit rate of the full screen: of about 350,000 compounds, about 180 (0.051%) were called active.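 How the source made its calls: active means mean inhibition across replicates of 30% or more, whatever share of single replicates reach that level; inconclusive means mean inhibition below 30% while every single replicate reaches 30%; inactive means the rest.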 Shown is part of a subset that was picked to be rich in actives.

These compounds were tested against Protein disulfide-isomerase (Homo sapiens) (UniProt P07237) (assay: inhibitors of human PDI, primary screen, biochemical, turbidity, single point, plate reader (AID 588391;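 further: absorbance from insulin aggregation driven by PDI reduction with DTT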)). Details: PDI insulin aggregation turbidity, A650, 90 min; at 10 µM; stronger effect = higher value.
Sequence of Protein disulfide-isomerase (Homo sapiens) (P07237 whole entry, looked up): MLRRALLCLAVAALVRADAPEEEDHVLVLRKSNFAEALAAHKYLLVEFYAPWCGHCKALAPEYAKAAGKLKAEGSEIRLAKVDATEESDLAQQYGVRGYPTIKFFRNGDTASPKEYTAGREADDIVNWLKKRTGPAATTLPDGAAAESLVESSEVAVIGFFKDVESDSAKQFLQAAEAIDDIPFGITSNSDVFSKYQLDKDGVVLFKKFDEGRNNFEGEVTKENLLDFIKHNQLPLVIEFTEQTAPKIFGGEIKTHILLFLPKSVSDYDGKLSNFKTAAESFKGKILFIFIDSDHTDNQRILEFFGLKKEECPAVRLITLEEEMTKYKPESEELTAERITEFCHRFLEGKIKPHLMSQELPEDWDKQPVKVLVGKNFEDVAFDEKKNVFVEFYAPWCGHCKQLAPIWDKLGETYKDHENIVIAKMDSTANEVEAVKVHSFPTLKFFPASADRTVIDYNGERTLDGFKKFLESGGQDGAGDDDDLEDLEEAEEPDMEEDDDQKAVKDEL
NC1=NC(=O)S/C1=C\c1ccc(O)cc1 was tested, and the inhibition was 43.5% (active).
In the case of CN(C)CCNC(=O)c1cccc(-c2cnc3c(NC=O)cc(-c4cccc(C(F)(F)F)c4)cn23)c1, the inhibition is reported as 4.96% (inactive).
For CCCc1ccc(C(O)c2ncc(-c3cccc(OC)c3)[nH]2)cc1 (stereo unspecified), the inhibition was -4.13% (inactive).
With CCc1nc2c(OCc3ccc(C(F)(F)F)cc3)cccn2c1N(C)C(=O)CC(C)C the inhibition was -3.58% (inactive).
COc1ccc(S(=O)(=O)N2CCCCC2c2cc(C(=O)NCc3ccc(F)cc3)no2)cc1 (stereo unspecified) was tested, and the inhibition was -0.518% (inactive).
For CC(C)Oc1ccc(CN2CCC2(C)C(=O)NCc2ccc(C(F)(F)F)cc2)cc1 (stereo unspecified), the inhibition was 4.17% (inactive).
With CN(C)C(=O)c1cccc(-c2cnc3sc(NCc4ccc5c(c4)OCO5)nn23)c1 the inhibition was 9.47% (inactive).
For COc1ccc(C2CC(c3cccc(OC)c3)=NN2c2ccc(S(N)(=O)=O)cc2)cc1 (stereo unspecified), the inhibition was -2.45% (inactive).
With CCNC(=O)C1(C)CCN(C(=O)c2ccccc2)C1 (stereo unspecified) the inhibition was -56.1% (inactive).
For CCCCC(=O)N(C)c1c(CC)nc2c(OCc3ccc(Cl)cc3Cl)cccn12, the inhibition was -3.52% (inactive).
CC(O)(c1cccc(F)c1)c1nc(-c2ccc3c(c2)OCO3)cs1 (stereo unspecified) was tested, and the inhibition was 0.825% (inactive).
For CC1(C(=O)NCc2cccc3ccccc23)CCN1Cc1ccc(-c2ccccc2)o1 (stereo unspecified), the inhibition was -7.12% (inactive).
In the case of Cc1cccn2c(CNCC(C)Oc3cccnc3)c(C(=O)N3CCOCC3)nc12 (stereo unspecified), the inhibition is reported as 3.93% (inactive).
In the case of CCCCN(C=O)c1c(CC)nc2c(OCCC3CCCCC3)cccn12, the inhibition is reported as -6.94% (inactive).
In the case of Cc1ccc(C(NC(=O)C2CCN(CCOc3ccc(Cl)cc3Cl)CC2)c2ccccn2)cc1 (stereo unspecified), the inhibition is reported as 2.42% (inactive).
In the case of O=C(NC(c1ccc(Cl)cc1)c1cnccn1)C1CCN(Cc2ccc(Cl)cc2)CC1 (stereo unspecified), the inhibition is reported as -28.5% (inactive).
CCCNC(=O)c1cc(C2CCCCN2S(=O)(=O)c2ccc(C#N)cc2)on1 (stereo unspecified) was tested, and the inhibition was 9% (inactive).
For CCc1nc2c(OCCOc3ccccc3)cccn2c1N(C=O)Cc1ccc(OC)cc1, the inhibition was 3.19% (inactive).
In the case of CC(=O)Nc1ccc(CNc2nc(NCCN(C)C)nc3cc(-c4ccccc4)sc23)cc1, the inhibition is reported as -1.45% (inactive).
For CC(=O)NN=C(C)c1ccc(NC(=O)C2CC2)cc1, the inhibition was 11.5% (inactive).
With COCOc1cccc(CN2CCC(C)(Oc3ccc(SC)cc3)C2)c1 (stereo unspecified) the inhibition was -14.7% (inactive).
For CNc1cncc(-c2ccc(NS(C)(=O)=O)cc2)n1, the inhibition was -0.527% (inactive).
For Cc1cccn2c(CN(C)C3CCCc4ccccc43)c(C(=O)N3CCOCC3)nc12 (stereo unspecified), the inhibition was 36.6% (active).
With CCN(CC)c1ncnc2c1ncn2[C@H]1CN(Cc2cccs2)C[C@@H](CO)O1 the inhibition was 5.5% (inactive).
For CC1(C(=O)Nc2cccc3c2CCCC3)CCN1C(=O)C1(c2ccccc2)CC1 (stereo unspecified), the inhibition was -0.663% (inactive).
NCCCNC(=S)NCCCN(Cc1ccc(Cl)cc1)c1ccc(Br)cn1 was tested, and the inhibition was 22.2% (inactive).
In the case of COc1ccc(-c2csc(C(O)c3cccc(Cl)c3)n2)cn1 (stereo unspecified), the inhibition is reported as 8.11% (inactive).
In the case of CCCNC(=O)C1(C)CCN(C(=O)c2ccccc2OC(F)(F)F)C1 (stereo unspecified), the inhibition is reported as 12.9% (inactive).
In the case of CCc1nc2ccc(C(=O)N(C)CCN(C)C)cn2c1N(CC)CCOC, the inhibition is reported as 12.7% (inactive).
With CC(=O)Nc1cccc(-c2ccnc3c2CC(C)(C(=O)NCc2ccco2)O3)c1 (stereo unspecified) the inhibition was 2.4% (inactive).
In the case of Cc1nc2c(OCc3ccc(Cl)cc3Cl)cccn2c1N(C)CC1CC1, the inhibition is reported as -3.07% (inactive).
With CC(C)(C)c1ccc(S(=O)(=O)NC(=O)C2(C)CCN2C(=O)CC2CC2)cc1 (stereo unspecified) the inhibition was 4.79% (inactive).
With CCc1nc2ccc(C(=O)Nc3cccc(OC)c3)cn2c1N(CCC(C)C)CCN(C)C the inhibition was 7.59% (inactive).
In the case of Cc1nc2c(OCc3ccc(Cl)cc3)cccn2c1N(C)Cc1cccs1, the inhibition is reported as -1.78% (inactive).
With COc1ccc(-c2ccc(C(=O)NCCN3CCOCC3)c3occc23)c(C)c1 the inhibition was 0.104% (inactive).
In the case of OC(c1ccccc1)c1nc(/C=C/c2ccc(C(F)(F)F)cc2)cs1 (stereo unspecified), the inhibition is reported as -51.4% (inactive).
For CCN(CCN(C)C)C(=O)c1ccc2nc(C)c(N(C)C(=O)CCc3ccccc3)n2c1, the inhibition was 5.52% (inactive).
COc1cccc(-c2ccc3c(c2)N(Cc2ccccc2OC)C(=O)C(C)S3)c1 (stereo unspecified) was tested, and the inhibition was 0.226% (inactive).
In the case of CCCOc1ccc(F)cc1-c1cc(C(=O)NCc2ccc(F)cc2)[nH]n1, the inhibition is reported as -0.369% (inactive).
For CC(C)(C(=O)N1CCC1(C)C(=O)NS(=O)(=O)c1ccc(Br)cc1)c1ccccc1 (stereo unspecified), the inhibition was -3.96% (inactive).
For CCCC/C=C/c1cccc2nncn12, the inhibition was 15.4% (inactive).
In the case of OC[C@@H]1CN(Cc2ccc(-c3ccccc3)cc2)C[C@H](n2cnc3c(NC4CCCC4)ncnc32)O1, the inhibition is reported as -2.96% (inactive).
COc1ccc(Br)c(Cn2c(C)c(C(=O)NCc3cccs3)sc2=O)c1 was tested, and the inhibition was 6.08% (inactive).
CNc1cnc(-c2cc(OC)c(OC)c(OC)c2)cn1 was tested, and the inhibition was -1.94% (inactive).
With CCc1ccc(OC2(C)CCN(CCOc3ccc(C)cc3)C2)cc1 (stereo unspecified) the inhibition was -1.04% (inactive).
With COc1ccc(C(NC(=O)C2CCN(CCCc3ccccc3)CC2)c2cccs2)cc1 (stereo unspecified) the inhibition was -3.76% (inactive).
For CC(=O)Nc1ccc(-c2ccnc3c2CC(C(=O)NC(C)C)O3)cc1 (stereo unspecified), the inhibition was -7.94% (inactive).
Cc1ccc(CC2(C)C(=O)Nc3ccc(OC(F)(F)F)cc32)cc1 (stereo unspecified) was tested, and the inhibition was 5.49% (inactive).
O=C(NCc1ccc(F)cc1)c1cc(C2CCCCN2C(=O)c2ccccn2)on1 (stereo unspecified) was tested, and the inhibition was -12% (inactive).
With Nc1nc(CSc2nnnn2-c2ccccc2)nc(Nc2ccccc2)n1 the inhibition was -5.2% (inactive).
CCOC(=O)c1c(CN2CCOCC2)n(-c2ccccc2)c2ccc(O)cc12 was tested, and the inhibition was 27.2% (inactive).
For CC(=O)Nc1cc(-c2ccccc2N(C)C)cn2c(-c3ccc(F)c(Cl)c3)cnc12, the inhibition was -1.53% (inactive).
With COc1cccc(CNc2nc3cc(-c4csc5ccccc45)sc3c(=O)n2C)c1 the inhibition was -2.68% (inactive).
In the case of COc1cncc(-c2cnc3sc(NCCc4ccccn4)nn23)c1, the inhibition is reported as -1.86% (inactive).
With COc1cccc(CNc2nc(NCc3cccs3)nc3ccsc23)c1 the inhibition was -1.8% (inactive).
With CCCS(=O)(=O)NC(=O)C1(C)CCCN(C(=O)c2cccs2)C1 (stereo unspecified) the inhibition was 5.08% (inactive).
